From PubChem BioAssay (EPA / NIEHS) come the findings set out here.

Several values for one entry are separate records, joined by “and”; a condition that tells them apart may be missing. Identical values can stand only once. The source holds several records for some structures; these can differ, active in one and inactive in another. Activity calls are given as the source filed them. How the source made its calls: active means hit-call score of the fitted dose curve at least 0.9, where 1 is the maximum; inactive means score below 0.9.

Tumor necrosis factor (Homo sapiens), sequence (P01375 whole entry, looked up): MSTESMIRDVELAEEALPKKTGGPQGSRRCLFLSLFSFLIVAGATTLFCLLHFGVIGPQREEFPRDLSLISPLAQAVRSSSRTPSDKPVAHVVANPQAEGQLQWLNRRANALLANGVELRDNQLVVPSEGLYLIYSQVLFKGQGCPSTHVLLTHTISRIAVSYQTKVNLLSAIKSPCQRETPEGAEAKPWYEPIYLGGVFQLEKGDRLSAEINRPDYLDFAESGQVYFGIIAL

Read-out in this experiment: Tumor necrosis factor (Homo sapiens) (UniProt P01375)
In words: BSK_BT_xTNFa: BioMAP Diversity Plus: BT Assay for Tumor necrosis factor alpha (TNF-alpha) Biomarker Activity (AID 2284230). Conditions: primary human B cells with PBMC. As to the method:
BSK_BT is a cell-based, multiplexed-readout assay that uses B cell and peripheral blood mononuclear cells, a human vascular primary cell co-culture, with measurements taken at 24 hours after chemical dosing in a microplate: 96-well plate.BSK_BT_xTNFa is an assay component of the BSK_BT assay. It measures secreted TNF-alpha related to regulation of gene expression using LumineX xMAP technology.Data from the assay component BSK_BT_xTNFa was analyzed at the endpoint, BSK_BT_xTNFa, in the positive analysis fitting direction relative to DMSO as the negative control and baseline of activity. Using a type of cytokine quantitation reporter, gain or loss-of-signal activity can be used to understand protein changes. To generalize the intended target to other relatable targets, this assay endpoint is annotated to the 'cytokine' intended target family, where the subfamily is 'inflammatory factor'.
The levels of cell surface (or secreted, indicated by the prefix "s") biomarker endpoints were measured by ELISA. Overt cytotoxicity to cells in confluent adherent cultures (all systems other than the BT system) was assessed by measuring total protein levels using sulforhodamine B (SRB) staining in parallel cultures at the time of biomarker measurements, indicated as SRB endpoints. For proliferation assays for adherent cell types, individual cell types are cultured at sub-confluence and relative cell numbers quantified by SRB staining at time points optimized for each system (48 h: 3C and CASM3C systems; 72 h: BT and HDF3CGF systems; 96 h: SAg system). SRB was performed by staining cells with 0.1% SRB after fixation with 10% TCA and reading wells at 560 nm.Viability and proliferation of PBMC (T cells) was quantified by Alamar Blue reduction for the SAg and BT systems. For PBMC viability (referred to as PBMC Cytotoxicity within the assay endpoint names), cells were plated (75,000/well in a 96-well plate) and then chemical samples added for 1 h before addition of activators, SEB and TSST-1 (20 ng/mL final concentration each). Cells were incubated for 90 h. Then, Alamar Blue (20 uL/well) (Invitrogen, Cat DAL1100) was added for 6 h, and the plates were read with a fluorescence microplate reader at 546/580 nm (excitation/emission). For PBMC proliferation, cells were plated and activated as above but incubated for only 16 h prior to addition of Alamar Blue. Plates were read after 6 h.
Turning to `CC(C)c1cccc(C(C)C)c1N`, the result was inactive.

On to `Cc1c(O)cccc1O`, for which the outcome was inactive.

Broadly, the AC50 is the midpoint of the concentration-response curve, whichever way the signal moves. Consider `c1ccc2sc(SSN3CCOCC3)nc2c1`, for which the AC50 was 24.3 µM (active).

`O=C1CCCCCCCCCCCN1`: the outcome was inactive.

In the case of `C=CC(=O)NCOCCCC`, the result was inactive.

As for `C=CCCCCCCCCC=O`, the outcome was inactive.

As to `CCC1(C)C(=O)N(Cl)C(=O)N1Cl` (stereo not given), the outcome was inactive.

Regarding `CCOC(=O)C1=NOC(c2ccccc2)(c2ccccc2)C1`, the outcome was inactive.

On to `Clc1cc(Cl)c(Cl)c(Cl)c1Cl`, for which the outcome was inactive.

For `CCCCCCCCC(CO)CCCCCC` (stereo not given), the result was inactive.

For the compound `O=C1CCCCCCCCCCC1`, the result was inactive.

With `CCN1CN(CC)CN(CC)C1`, the result was inactive.

Turning to `CCCCCC1=CCCC1=O`, the result was inactive.

On to `CCCCCCC=O`, for which the result was inactive.

Regarding `c1ccc2c(c1)[nH]c1ccccc12`, the outcome was inactive.

`O=C(O)C(F)(F)C(F)(F)C(F)(F)C(F)(F)C(=O)O`: the AC50 is 2.64 µM (active) and the result was inactive.

As for `CCOC(=O)C1=NN(c2ccc(Cl)cc2Cl)C(C)(C(=O)OCC)C1` (stereo not given), the result was inactive.

As for `CCCCCCCO`, the outcome was inactive.

Consider `C=CC(=O)OCCCCCCOC(=O)C=C`, for which the AC50 is 13.1 µM (active).

As to `C[N+](C)(C)CCCNS(=O)(=O)C(F)(F)C(F)(F)C(F)(F)C(F)(F)C(F)(F)C(F)(F)C(F)(F)C(F)(F)F`, the AC50 was 30 µM (active) and 20.4 µM (active).

In the case of `C=CC(=O)NC(C)(C)C`, the result was inactive.

With `C=CC(=O)OCC(C)OCC(C)OCC(C)OC(=O)C=C` (stereo not given), the AC50 was 10.3 µM (active).

Turning to `Oc1ccc(/C=C/c2cc(O)cc(O)c2)cc1`, the AC50 was 25.7 µM (active).

As to `Nc1cccc(N)n1`, the outcome was inactive.

In the case of `Oc1c(Cl)cc(Cl)c(Cl)c1Cl`, the result was inactive.

As to `O=C(Cl)c1c(Cl)c(Cl)c(C(=O)Cl)c(Cl)c1Cl`, the result was inactive.

For the compound `CC/C=C\C/C=C\C/C=C\CCCCCCCC(=O)OC`, the AC50 was 27.8 µM (active).

As for `CC1=CC=C(C(C)C)CC1`, the result was inactive.

For the compound `CC(c1cc(C(C)(C)C)cc(C(C)(C)C)c1O)c1cc(C(C)(C)C)cc(C(C)(C)C)c1O`, the AC50 is 26.5 µM (active).

As to `CCOC(=O)/C=C\C(=O)OCC`, the outcome was inactive.

With `CCCCCCOC(=O)CCCCC(=O)OCCCCCC`, the result was inactive.

For `COc1ccc(C(=O)/C(Br)=C\C(=O)O)cc1`, the AC50 is 31.3 µM (active) and 29.5 µM (active).

Regarding `CC(C)CCCCCOC(=O)CS`, the outcome was inactive.

As to `CC/C=C\CCOC(=O)c1ccccc1O`, the result was inactive.

As to `CC=C(C)C(C)=O`, the result was inactive.

`C=C(C)C(=O)OCCCCCCCCCCCC`: the result was inactive.

Turning to `CC=C(C)C=CC=C(C)C`, the AC50 was 27.7 µM (active).

Consider `CC(Cl)COP(=O)(OCC(C)Cl)OCC(C)Cl` (stereo not given), for which the outcome was inactive.

As for `CCc1cccc(C)c1N(C(=O)CS(=O)(=O)O)C(C)COC` (stereo not given), the outcome was inactive.
